# Measurements: PubChem BioAssay (NCI)
# This is part of a sample that, as a whole, favours compounds with a hit. Of some 83,000 tested, about 20% had one in any assay.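 How to read the values: 0–100, growth inhibition (40 = 60% inhibited); 0, no net growth; -100 to 0, cell death (-40 = 40% of starting cells died; -100 = all dead).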 The source made the active and inactive calls. The calls were made as follows: active = growth percent below 10; inactive = the rest.
# System: HL-60(TB) leukemia
# Assay: NCI-60 one-dose screen, 48 h (100 = growth as untreated, 0 = no growth, -100 = all killed)
# Settings: 10 µM unless noted
row,SMILES,growth
1,N#Cc1c(-c2ccc(Cl)cc2)cc(-c2cc(O)ccc2O)nc1N,68.2% (inactive)
2,COc1ccc(Cn2c(Br)c3c(c2-c2cc(OC)c(OC)c(OC)c2)CCc2sc(N)nc2-3)cc1,-14.5% (active)
3,COc1ccc(C2=NN(C(C)=O)C(c3ccc(Oc4ccnc5cc(Cl)ccc45)c(OC)c3)C2)cc1 (stereo not given),78.4% (inactive)
4,O=C(N/N=C(\CS(=O)(=O)c1ccccc1)c1cc2cc(Br)ccc2oc1=O)c1ccccc1,119% (inactive)
5,C=C(C)[C@@H]1C[C@@H]2Cc3ccc(Cl)c(C)c3N1O2,3.4% (active)
6,NC(=O)c1c(NC(=O)c2ccccc2)sc2c1CCC(=O)C2,-6.87% (active)
7,O=C(Nc1ccccc1C(=O)N/N=C(\c1ccccc1)c1ccccn1)c1ccc(F)cc1,-1.1% (active)
8,Ic1ccccc1-c1ccccc1,81.2% (inactive)
9,COc1ccc(Nc2nn3c(SCC(=O)c4ccc(C)cc4)nnc3s2)cc1,86% (inactive)
10,CC(C)CCSc1nc(Nc2ccccc2)c(C#N)c(-c2ccccc2)n1,76.5% (inactive)
11,CN1C/C=C\CCOc2cccc(c2)-c2ccnc(n2)Nc2cccc(c2)C1,-51.9% (active)
12,c1cc(OCCN2CCCC2)ccc1CNc1ccc2nc(CCC3CCCCC3)[nH]c2c1,-4.69% (active)
13,CCCCCCC(=O)Nc1ncc(Cc2ccc(C)cc2)s1,-18.2% (active)
14,CCOC(=O)CNC(=O)Sc1ccc(C(C)(C)C)cc1,64.4% (inactive)
15,CC1(C)CN(CCNc2nccc(-c3c(-c4cccc(O)c4)nc4sccn34)n2)S(=O)(=O)N1,82.5% (inactive)
16,Cc1nc2ccc(Cl)cn2c1-c1nnc(SCc2ccc([N+](=O)[O-])cc2)o1,109% (inactive)
17,COc1cc2c(cc1-c1c(C)noc1C)ncc1nc(C3CCCC3)n([C@H](C)COC(F)F)c12,27.8% (inactive)
18,COC(=O)N[C@H]1CCc2cc(OC)c(OC)c(OC)c2-c2ccc(SC)c(=O)cc21,-45.4% (active)
19,CCC1NC(=O)c2cc(S(N)(=O)=O)c(Cl)cc2N1 (stereo not given),120% (inactive)
20,Cc1ccc(N=NC2C(=O)N(c3ccc(Cl)cc3)N(c3ccc(Cl)cc3)C2=O)cc1,103% (inactive)

row,SMILES,growth
1,Cc1ccc(NC(=O)c2ccccc2Cl)cc1,86.1% (inactive)
2,O=C(Nc1ccc2ccccc2c1)c1cc2ccccc2cc1O,79.7% (inactive)
3,CCOc1ccc(NC(=O)c2cc(OC)c(OC)c(OC)c2)cc1,-8.94% (active)
4,CCCCCCCCCCCC[n+]1ccccc1,-49.7% (active)
5,NC(=O)c1cccc(N2Cc3ccccc3OC3=C2C(=O)c2c(O)ccc(O)c2C3=O)c1,-46.3% (active)
6,N#Cc1c(NC(=O)c2cccc(C(F)(F)F)c2)sc2c1CCC(=O)C2,-8.73% (active)
7,CCOC(=O)/C(=C\c1ccccc1Cl)P(=O)(OCC)OCC,10.8% (inactive)
8,O=c1ccn(C2CC=C(CO)O2)c(=O)[nH]1 (stereo not given),91.9% (inactive)
9,Cc1cc(C)c(C#N)c(Sc2nc(C)c([N+](=O)[O-])c(C)c2C#N)n1,66.2% (inactive)
10,O=C(O)c1cc([N+](=O)[O-])ccc1Oc1ccccc1,88.6% (inactive)
11,CN(Cc1cc(Br)cc(Br)c1O)Cc1cc(Br)cc(Br)c1O,22.7% (inactive)
12,COc1c(O)cc2oc3cc(O)c(CC=C(C)C)c(O)c3c(=O)c2c1CC=C(C)C,65.9% (inactive)
13,COc1cc(C(C)c2ccc3c(ccn3C)c2)cc(OC)c1OC (stereo not given),-12.1% (active)
14,Nc1ncnc2c1N=C(c1ccc3c(c1)OCO3)CC(c1ccc([N+](=O)[O-])cc1)N2 (stereo not given),88.7% (inactive)
15,COC(=O)c1ccc2c(C(=Nc3ccc(N(C)C(=O)CN4CCN(C)CC4)cc3)c3ccccc3)c(O)[nH]c2c1,70.8% (inactive)
16,O=S1(=O)C=C(c2ccccc2)C(c2ccccc2)=C1,-16.3% (active)
17,CNC(=O)c1cc(Oc2ccc3nc(NC(=O)Nc4ccc(Cl)cc4)sc3c2)ccn1,98.9% (inactive)
18,CC(=O)c1nc2ccccc2n1CCn1cc(CC(N)C(=O)O)c2ccccc21 (stereo not given),100% (inactive)
19,Cc1ccccc1-n1c(C)nc2cc(NC(=O)c3ccc(Cl)cc3)ccc2c1=O,64.5% (inactive)
20,CCCCC(NC(=O)CN1C(=O)/C(=C/C(C)=C/c2ccccc2)SC1=S)C(=O)O (stereo not given),113% (inactive)
